Where “and” joins values, the source holds several entries; their conditions need not be identical. Equal values may be shown once. The source holds several records for some structures; these can differ, active in one and inactive in another. Calls of active or inactive are those of the source. The calls were made as follows: active = hit-call score of the fitted dose curve at least 0.9, where 1 is the maximum; inactive = score below 0.9.
Assay: ATG_GATA_CIS: Attagene CIS-FACTORIAL HepG2 Assay for human GATA Binding Protein (AID 2282944)
Conditions: HepG2 GATA cis-element reporter, Attagene multiplex mRNA; actives raise or lower the signal
Protocol: ATG_CIS is a cell-based, multiplexed-readout assay that uses HepG2, a human liver cell line, with measurements taken at 24 hours after chemical dosing in a 24-well plate.ATG_GATA_CIS is one of 52 assay component(s) measured or calculated from the ATG_CIS assay. It is designed to make measurements of mRNA induction, a form of inducible reporter, as detected with fluorescence intensity signals by Reverse transcription polymerase chain reaction (RT-PCR) and Capillary electrophoresis technology.Data from the assay component ATG_GATA_CIS was analyzed into 1 assay endpoint. This assay endpoint, ATG_GATA_CIS, was analyzed with bidirectional fitting relative to DMSO as the negative control and baseline of activity. Using a type of inducible reporter, measures of mRNA for gain or loss-of-signal activity can be used to understand the reporter gene at the transcription factor-level as they relate to the gene GATA1. Furthermore, this assay endpoint can be referred to as a primary readout, because this assay has produced multiple assay endpoints where this one serves a reporter gene function. To generalize the intended target to other relatable targets, this assay endpoint is annotated to the dna binding intended target family, where the subfamily is GATA proteins.
Human liver HepG2 cells are transiently transfected with multiple reporter transcription units (MRTUs) in 6-well plates using FuGene 6 reagent (Roche; 3 ml FuGene/1 mg DNA). The MRTU constructs are regulated by a cis-regulating element (promoter). […] A major difference between the CIS and TRANS system is that in CIS activities of endogenous TFs are measured, whereas the TRANS assay evaluates changes in activities of exogenous, chimeric NR-Gal4 proteins. […] At the end of 24 hour incubation, total RNA was isolated using TriZol reagent (Invitrogen). The isolated RNA is then reverse-transcribed using oligo(dT) primer and Mo-MLV reverse transcriptase (Invitrogen) with DNAse I (Ambion) treatment for 30 min. The one-tenth of the produced cDNA was amplified by PCR using Taq DNA polymerase (Invitrogen) and two reporter sequence-specific primers. The PCR products were fluorescently labeled by primer extension with 6-arboxyfluorescein (6-FAM) 5'-labeled reporter sequence-specific primer (2 min at 95 C, 20 s at 68 C and 10 min at 72 C) and these products were digested with 5U of HpaI (New England Biolabs) for 2h at 37 C. The fragments were purified using Qiaquick PCR columns (Qiagen), analyzed on an ABI 3130xL genetic analyzer (Applied Biosystems) with peak positions identified by using a set of X-rhodamine (ROX)-labeled MapMarker1000 molecular weight standards (BioVentures). The raw capillary electrophoresis data was processed using Attagraph software (Attagene).

Row | SMILES | outcome | AC50
1 | C1=COCCC1 | inactive | –
2 | CCCCN(CCO)CCO | inactive | –
3 | COc1ccc2[nH]cc(CCNC(C)=O)c2c1 | inactive | –
4 | CCOC(=O)CCCCCCCCC(=O)OCC | inactive | –
5 | CCC(C)(C)c1cc(O)c(C(C)(C)CC)cc1O | – | 27.2 µM (active)
6 | OCC=Cc1ccccc1 | inactive | –
7 | S=c1[nH][nH]c(=S)s1 | inactive | –
8 | CC(C)COC(=O)c1ccccc1O | inactive | –
9 | CC(=O)C1=C(C)[C@@H]2C[C@@]3(C1)[C@H](C)CC[C@H]3C2(C)C | inactive | –
10 | CCC(C)COC(=O)CC(C)C (stereo not given) | inactive | –
11 | CC1=CCC(C(C)C)=CC1 | inactive | –
12 | C=CC(=O)OCC(CO)(COC(=O)C=C)COC(=O)C=C | inactive | –
13 | C#C[C@]1(O)CC[C@H]2[C@@H]3CCc4cc(O)ccc4[C@H]3CC[C@@]21C | inactive | 139 µM (active) and 142 µM (active)
14 | CC/C=C\C#N | inactive | –
15 | Nc1ccn([C@H]2CC[C@@H](CO)O2)c(=O)n1 | inactive | –
16 | O=C1CCCCCCCCCCCC(=O)OCCO1 | inactive | –
17 | CC(=O)Oc1c(C)c(C)c2c(c1C)CC[C@@](C)(CCC[C@H](C)CCC[C@H](C)CCCC(C)C)O2 | inactive | –
18 | CC1=CCC(=C(C)C)CC1 | inactive | –
19 | NS(=O)(=O)c1cc(C(=O)O)c(NCc2ccco2)cc1Cl | inactive | –
20 | CC/C=C\CCOC(C)OCC (stereo not given) | inactive | –

Row | SMILES | outcome | AC50
21 | Cc1ccccc1S | inactive | –
22 | C=CC(O)CCCCC (stereo not given) | inactive | –
23 | CCCCCCCCCCOC(=O)c1ccccc1C(=O)OCCCCCCCC | inactive | –
24 | CC1=CC(C)C(C=O)C(C)C1 (stereo not given) (tested in a mixture with another compound) | inactive | –
25 | CC(=O)CCC(=O)O | inactive | –
26 | CCCCCCCCOC(C)=O | inactive | –
27 | CC(=O)N(C)C | inactive | –
28 | CC1=C(C=O)C(C)(C)CCC1 | inactive | –
29 | C=CC(=O)OCCCCCC | inactive | –
30 | C=C(C)C(=O)OCCOCCOC(=O)C(=C)C | inactive | –
31 | CC1COC(=O)O1 (stereo not given) | inactive | –
32 | CCCCN(CCCC)CCCCCCN(CCCC)CCCC | inactive | –
33 | NCCN1CCNCC1 | inactive | –
34 | CC(=O)c1ccc(C)cc1 | inactive | –
35 | C=C(C)C(N)=O | inactive | –
36 | CNC(=C[N+](=O)[O-])NCCSCc1ccc(CN(C)C)o1 | inactive | –
37 | O=C1OC2(c3ccc(O)cc3Oc3cc(O)ccc32)c2ccccc21 | inactive | –
38 | Cc1cc(O)c(C)c(C)c1O | inactive | –
39 | CC(CCO)CC(C)(C)C (stereo not given) | inactive | –

From PubChem BioAssay (EPA / NIEHS)
